Measurements from PubChem BioAssay AID1159580 (chemical genetic matrix, 2015).
Among all 5,500 compounds or so, about 2,000 (36%) were called active. Inconclusive results (about 18%) are left out. The list shows a part of the results. Values without a mark were called inactive. No stated cut-off is given here; in the data, active means normalized growth mostly below about 0.91 (no sharp cut-off); inconclusive means no clear call, values can overlap the other calls; inactive means mostly above about 0.92.

Assay: chemical genetic growth profiling, strain panel (AID 1159580);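 further: tested at 20 µM; growth read once vehicle control cultures reached saturation at 30 °C; 1 = growth at the plate median or of vehicle wells; lower values mean less growth of the strain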
Conditions: growth OD

## O=C1CN(/N=C\c2ccc([N+](=O)[O-])o2)C(=O)N1
S. cerevisiae deletion strains, locus YJR075W, strain HOC1, active compounds read low
  normalized growth: 0.986
S. cerevisiae deletion strains, locus YKL009W, strain mrt4, active compounds read low
  normalized growth: 0.967
S. cerevisiae deletion strains, locus YKL068W, active compounds read low
  normalized growth: 1
S. cerevisiae deletion strains, locus YKL085W, strain MDH1 (second series), active compounds read low
  normalized growth: 0.991
S. cerevisiae deletion strains, locus YKL085W, strain MDH1, active compounds read low
  normalized growth: 0.991
S. cerevisiae deletion strains, locus YKL160W, strain elf1, active compounds read low
  normalized growth: 0.985
S. cerevisiae deletion strains, locus YKL190W, strain CNB1, active compounds read low
  normalized growth: 0.996
S. cerevisiae deletion strains, locus YKR001C, strain vps1, active compounds read low
  normalized growth: 0.965
S. cerevisiae deletion strains, locus YKR026C, strain gcn3, active compounds read low
  normalized growth: 0.979
S. cerevisiae deletion strains, locus YKR091W, strain srl3, active compounds read low
  normalized growth: 0.979
S. cerevisiae deletion strains, locus YLL001W, strain dnm1, active compounds read low
  normalized growth: 1
S. cerevisiae deletion strains, locus YLL026W, active compounds read low
  normalized growth: 0.992
S. cerevisiae deletion strains, locus YLL041C, strain sdh2, active compounds read low
  normalized growth: 0.978
S. cerevisiae deletion strains, locus YLR027C, strain aat2, active compounds read low
  normalized growth: 0.975
S. cerevisiae deletion strains, locus YLR039C, strain RIC1, active compounds read low
  normalized growth: 0.983
S. cerevisiae deletion strains, locus YLR058C, strain SHM2, active compounds read low
  normalized growth: 1.01
S. cerevisiae deletion strains, locus YLR102C, strain apc9, active compounds read low
  normalized growth: 0.993
S. cerevisiae deletion strains, locus YLR113W, strain HOG1, active compounds read low
  normalized growth: 0.968
S. cerevisiae deletion strains, locus YLR221C, strain rsa3, active compounds read low
  normalized growth: 0.976
S. cerevisiae deletion strains, locus YLR258W, strain gsy2, active compounds read low
  normalized growth: 0.975
S. cerevisiae deletion strains, locus YLR262C, strain YPT6 (second series), active compounds read low
  normalized growth: 0.976
S. cerevisiae deletion strains, locus YLR262C, strain YPT6, active compounds read low
  normalized growth: 1.04
S. cerevisiae deletion strains, locus YLR268W, strain sec22, active compounds read low
  normalized growth: 0.996
S. cerevisiae deletion strains, locus YLR320W, strain mms22, active compounds read low
  normalized growth: 0.935
S. cerevisiae deletion strains, locus YLR330W, strain CHS5, active compounds read low
  normalized growth: 1
S. cerevisiae deletion strains, locus YLR342W, strain FKS1 (second series), active compounds read low
  normalized growth: 0.983
S. cerevisiae deletion strains, locus YLR342W, strain FKS1, active compounds read low
  normalized growth: 0.979
S. cerevisiae deletion strains, locus YLR357W, strain rsc2, active compounds read low
  normalized growth: 0.954
S. cerevisiae deletion strains, locus YLR370C, strain arc18, active compounds read low
  normalized growth: 0.985
S. cerevisiae deletion strains, locus YLR371W, strain rom2, active compounds read low
  normalized growth: 1.01
S. cerevisiae deletion strains, locus YLR384C, strain iki3, active compounds read low
  normalized growth: 0.986
S. cerevisiae deletion strains, locus YLR418C, strain cdc73, active compounds read low
  normalized growth: 0.885
S. cerevisiae deletion strains, locus YML016C, strain PPZ1, active compounds read low
  normalized growth: 0.998
S. cerevisiae deletion strains, locus YML032C, strain rad52, active compounds read low
  normalized growth: 0.929
S. cerevisiae deletion strains, locus YML120C, strain ndi1, active compounds read low
  normalized growth: 0.982
S. cerevisiae deletion strains, locus YML124C, strain tub3, active compounds read low
  normalized growth: 0.991
S. cerevisiae deletion strains, locus YMR058W, strain fet3, active compounds read low
  normalized growth: 0.898 (active)
S. cerevisiae deletion strains, locus YMR078C, strain ctf18, active compounds read low
  normalized growth: 0.989
S. cerevisiae deletion strains, locus YMR125W, strain sto1, active compounds read low
  normalized growth: 0.943
S. cerevisiae deletion strains, locus YMR129W, active compounds read low
  normalized growth: 0.965
S. cerevisiae deletion strains, locus YMR205C, strain PFK2, active compounds read low
  normalized growth: 0.993
S. cerevisiae deletion strains, locus YMR223W, strain ubp8, active compounds read low
  normalized growth: 0.949
S. cerevisiae deletion strains, locus YMR231W, strain pep5, active compounds read low
  normalized growth: 0.985
S. cerevisiae deletion strains, locus YMR263W, strain SAP30, active compounds read low
  normalized growth: 0.977
S. cerevisiae deletion strains, locus YMR307W, strain GAS1, active compounds read low
  normalized growth: 0.973
S. cerevisiae deletion strains, locus YNL067W, strain RPL9B, active compounds read low
  normalized growth: 0.982
S. cerevisiae deletion strains, locus YNL071W, strain lat1, active compounds read low
  normalized growth: 0.959
S. cerevisiae deletion strains, locus YNL128W, strain TEP1, active compounds read low
  normalized growth: 0.974
S. cerevisiae deletion strains, locus YNL153C, strain GIM3, active compounds read low
  normalized growth: 0.966
S. cerevisiae deletion strains, locus YNL183C, strain NPR1, active compounds read low
  normalized growth: 0.879
S. cerevisiae deletion strains, locus YNL209W, strain ssb2, active compounds read low
  normalized growth: 0.975
S. cerevisiae deletion strains, locus YNL233W, strain BNI4, active compounds read low
  normalized growth: 0.995
S. cerevisiae deletion strains, locus YNL248C, strain rpa49, active compounds read low
  normalized growth: 0.923
S. cerevisiae deletion strains, locus YNL250W, strain rad50, active compounds read low
  normalized growth: 0.877 (active)
S. cerevisiae deletion strains, locus YNL271C, strain bni1, active compounds read low
  normalized growth: 0.998
S. cerevisiae deletion strains, locus YNL298W, strain CLA4, active compounds read low
  normalized growth: 0.991
S. cerevisiae deletion strains, locus YNL307C, strain MCK1, active compounds read low
  normalized growth: 0.952
S. cerevisiae deletion strains, locus YNL322C, strain KRE1 (second series), active compounds read low
  normalized growth: 0.98
S. cerevisiae deletion strains, locus YNL322C, strain KRE1, active compounds read low
  normalized growth: 1.01
S. cerevisiae deletion strains, locus YNR049C, strain mso1, active compounds read low
  normalized growth: 0.984
S. cerevisiae deletion strains, locus YNR052C, strain pop2, active compounds read low
  normalized growth: 0.998
S. cerevisiae deletion strains, locus YOL006C, strain TOP1, active compounds read low
  normalized growth: 1.03
S. cerevisiae deletion strains, locus YOL012C, strain htz1
  normalized growth: 0.88
S. cerevisiae deletion strains, locus YOL147C, strain pex11, active compounds read low
  normalized growth: 0.999
S. cerevisiae deletion strains, locus YOR001W, strain rrp6, active compounds read low
  normalized growth: 0.977
S. cerevisiae deletion strains, locus YOR061W, strain CKA2, active compounds read low
  normalized growth: 0.998
S. cerevisiae deletion strains, locus YOR069W, strain VPS5, active compounds read low
  normalized growth: 0.999
S. cerevisiae deletion strains, locus YOR070C, strain gyp1, active compounds read low
  normalized growth: 0.98
S. cerevisiae deletion strains, locus YOR080W, strain dia2, active compounds read low
  normalized growth: 0.983
S. cerevisiae deletion strains, locus YOR083W, strain WHI5, active compounds read low
  normalized growth: 1
S. cerevisiae deletion strains, locus YOR106W, strain vam3, active compounds read low
  normalized growth: 0.969
S. cerevisiae deletion strains, locus YOR136W, strain idh2, active compounds read low
  normalized growth: 0.983
S. cerevisiae deletion strains, locus YOR144C, strain elg1, active compounds read low
  normalized growth: 1.02
S. cerevisiae deletion strains, locus YOR184W, strain ser1, active compounds read low
  normalized growth: 0.932
S. cerevisiae deletion strains, locus YOR231W, strain MKK1, active compounds read low
  normalized growth: 0.889
S. cerevisiae deletion strains, locus YOR265W, strain rbl2, active compounds read low
  normalized growth: 0.979
S. cerevisiae deletion strains, locus YOR270C, strain vph1, active compounds read low
  normalized growth: 0.874
S. cerevisiae deletion strains, locus YOR290C, strain snf2, active compounds read low
  normalized growth: 0.961
S. cerevisiae deletion strains, locus YOR316C, strain cot1, active compounds read low
  normalized growth: 0.999
S. cerevisiae deletion strains, locus YPL051W, strain arl3, active compounds read low
  normalized growth: 0.979
S. cerevisiae deletion strains, locus YPL055C, strain LGE1, active compounds read low
  normalized growth: 0.97
S. cerevisiae deletion strains, locus YPL078C, strain atp4, active compounds read low
  normalized growth: 0.956
S. cerevisiae deletion strains, locus YPL106C, strain sse1, active compounds read low
  normalized growth: 0.964
S. cerevisiae deletion strains, locus YPL240C, strain hsp82, active compounds read low
  normalized growth: 0.974
S. cerevisiae deletion strains, locus YPL241C, strain CIN2, active compounds read low
  normalized growth: 0.996
S. cerevisiae deletion strains, locus YPL256C, strain CLN2, active compounds read low
  normalized growth: 0.956
S. cerevisiae deletion strains, locus YPR119W, strain clb2, active compounds read low
  normalized growth: 1
S. cerevisiae deletion strains, locus YPR141C, strain kar3, active compounds read low
  normalized growth: 1.01
S. cerevisiae deletion strains, locus YPR163C, strain tif3, active compounds read low
  normalized growth: 1
S. cerevisiae deletion strains, locus YPR167C, strain met16, active compounds read low
  normalized growth: 1
S. cerevisiae deletion strains, strain wtn01, active compounds read low
  normalized growth: 0.99
S. cerevisiae strains, strain wild type, active compounds read low
  normalized growth: 0.997
